Measured values published in PubChem BioAssay AID624296 (National Center for Advancing Translational Sciences (NCATS), 2012).
About 9,900 (2.8%) of roughly 350,000 compounds were called active. Inconclusive results (about 15%) are left out. The entries come from a sample that favours actives as a whole. Values without a mark were called inactive. Calls come from the whole dose curve; as a rule, active = well fitted activation curve with a large enough effect; inconclusive = small, poorly fitted or top-dose-only effect; inactive = no such curve, though single readings can be large or run the other way.

assay: A quantitative high throughput screen for small molecules that induce DNA re-replication in MCF 10a normal breast cells.; note: nearly all actives have a fitted effect of over 50% in size; for activity, positive = re-replication: % of control where 0% means no effect; settings: MCF 10A DNA re-replication, Hoechst nuclear intensity, 48 h; series mostly up to 46.1 µM; activity, positive = re-replication: at the top concentration
Potency is the fitted concentration of half-maximal effect.

Structure (SMILES)	activity, positive = re-replication	Potency
CCOC(=O)c1c(C)[nH]c2c1-c1ccccc1C(=O)C2=O	–	1.3 µM (active)
c1ccc2cc3c(NCCN4CCOCC4)ccnc3cc2c1	–	4.61 µM (active)
c1csc(-c2nc(-c3ccncc3)no2)c1	-4.42%	–
Cc1cccc(NC(=O)c2nnn(-c3cccc(C(F)(F)F)c3)c2N)c1	-4.01%	–
O=C(COc1cccc(-n2cnnn2)c1)NCCC1=CCCCC1	8.98%	–
CN(/N=C/c1ccccc1)C(=S)c1ccccc1	0.402%	–
O=c1[nH]c2c(c(=O)n1-c1ccccc1)CCO2	-2.42%	–
C[C@H](NC(=O)c1[nH]cnc1C(=O)Nc1nccs1)c1ccccc1	5.81%	–
CCOC(=O)C1CCN(c2ncnc3c2oc2ccc(Br)cc23)CC1	–	20.6 µM (active)
CN(C(=O)c1cccc(NC(=O)Cc2ccc(NC(=O)C3CCCN(C(=O)C4CCCC4)C3)cc2)c1)C1CCC1 (centres undefined)	1.82%	–
CC(=O)Nc1ccc(SC[C@H](Cc2ccccc2)N2CC[C@@H](C)CCC2=O)cc1	1.91%	–
COc1ccc2c(c1)c(=Cc1ccc(N(C)C)cc1)c1cc(-c3ccccc3)[n+](C)n12	-16.6%	–
Nn1c(SCC(=O)Nc2nccs2)nnc1-c1ccco1	-0.773%	–
CS(=O)(=O)N(CC(O)Cn1c2ccccc2c2ccccc21)c1cccc2ccccc12 (centres undefined)	–	16.4 µM (active)
CCS(=O)(=O)C1=NSC2=NC(=O)/C(=C\c3ccc(OS(=O)(=O)c4ccccc4)cc3)C(=N)N21	-5.59%	–
COc1ccc(Br)cc1CN(C)C(=O)C1CC(=O)N(C2CCCC2)C1 (centres undefined)	1.01%	–
CN(Cc1ccccc1)C(=O)COC(=O)/C=C/c1ccc2c(c1)OCO2	2.86%	–
CC(=O)c1cccc(-c2ccc(CN3C(CC(C)C)C(=O)N(Cc4cn(CC5CCCCC5)nn4)CCS3(=O)=O)cc2)c1 (centres undefined)	24.9%	–
O=[N+]([O-])c1cccc(C=NN=Cc2ccccc2O)c1	10.8%	–
Cn1nccc1CNC(=O)c1ccnn1C	2.28%	–
CCn1nc(C)c(NC(=O)/C=C/c2ccc(OC)c(COc3ccc(Br)cc3)c2)c1C	–	8.2 µM (active)
Cc1ccc(-c2nn(-c3ccccc3)cc2/C=C2\SC(=S)N(CCCCCC(=O)O)C2=O)o1	–	18.4 µM (active)
C#CCOCCOCCOCCNc1nc(N2CCN(C(=O)[C@H](CCCN=C(N)N)n3cc(C(N)[C@@H](C)CC)nn3)CC2)nc(N2CCN(C(=O)[C@H](CO)n3cc([C@@H](N)C(C)C)nn3)CC2)n1 (some centres undefined)	1.5%	–
Cc1ccc(C(=O)Nc2ccccc2-c2ccccc2)cc1S(=O)(=O)Nc1ccccc1	-0.658%	–
CCCCN(CC(=O)Nc1cccc(S(=O)(=O)N2CCCC2)c1)Cc1nc2ccccc2c(=O)[nH]1	22.4%	–

Structure (SMILES)	activity, positive = re-replication	Potency
Cn1c(CC(=O)NNC(=O)c2ccccc2F)nc2ccccc21	-2.71%	–
Cc1c(C(=O)Nc2cccc(S(=O)(=O)N3CCOCC3)c2)oc2ccccc12	4.39%	–
Cc1cccn2c(=O)c3cc(C(=O)NCC4CCCO4)c(=N)n(Cc4ccc(F)cc4)c3nc12 (centres undefined)	–	1.84 µM (active)
Cc1nnc(N/N=C/c2ccccn2)[nH]c1=O	–	2.59 µM (active)
CCc1ccc(C(=O)OCC(=O)Nc2cccc(S(=O)(=O)NC3=NCCCCC3)c2)cc1	-9.03%	–
O=C(COC(=O)COc1cccc(F)c1)NCC1CCCCC1	4.24%	–
CC[C@]12c3[nH]c4ccc(Cl)cc4c3CCN1C(=O)[C@@H](CC(=O)NCCN1CCOCC1)C[C@@H]2C(=O)N1CCN(C(=O)C2CC2)CC1	-1.37%	–
NC(=O)C1(N2CCCC2)CCN(Cc2ccccc2)CC1	0.0869%	–
COc1ccc(CC(=O)Nc2nc(-c3ccc(F)c(F)c3)cs2)cc1OC	3.89%	–
CN(c1ccc2nc3ccccc3c(=O)n2n1)C1CCCCC1	-2.71%	–
COc1ccccc1C(=O)OCC(=O)Nc1cccc(S(=O)(=O)NC2=NCCCCC2)c1	–	18.4 µM (active)
CN(c1ccccc1)S(=O)(=O)c1ccc(C(=O)N2CCN(c3ccccc3Cl)CC2)cc1	11.7%	–
Cc1ccc(S(=O)(=O)N2C3C=CC(C3)C2C(=O)O)cc1 (centres undefined)	-0.0101%	–
COc1ccc(NC(=O)Nc2cccc3cccnc23)cc1	0.777%	–
Cc1ccc(COc2ccc(/C=N/NC(=O)CN3CCCCC3)cc2)cc1	0.536%	–
Cc1cccc(NC(=O)CN2CCN(C(=O)C3CCN(C(=O)/C=C/c4ccccc4)CC3)CC2)c1C	2.04%	–
O=C(N[C@@H](Cc1ccccc1)C(=O)OCc1ccccc1)c1nc[nH]c1C(=O)N[C@@H](Cc1ccccc1)C(=O)OCc1ccccc1	16.7%	–
O=C(Nc1c(Br)cc2c(c1Br)Cc1ccccc1-2)C(F)(F)F	14.3%	–
Cc1ccc(C(=O)CSc2ccccc2C(=O)O)cc1	-0.299%	–
CSc1ncccc1C(=O)Nc1ccc2c(c1)OCO2	2.63%	–
O=C(O)/C=C/c1cn(Cc2ccccc2)nc1-c1cccs1	-1.37%	–
Cc1cc(C)c(C#N)c(SCc2[nH]nc3c2C(c2ccccc2)C(C#N)=C(N)O3)n1 (centres undefined)	-7.51%	–
CCN1CCN(CCNC(=O)c2ccc(/C=C3/Sc4ccccc4N(Cc4cccc(C)c4)C3=O)cc2)CC1	–	6.51 µM (active)
Cc1ccc(NC(=S)NC(=O)c2ccc(-c3ccccc3)cc2)cc1	12.4%	–
